Source: PubChem BioAssay AID1159580 (chemical genetic matrix, 2015)
In all, about 5,500 compounds went through this assay and about 2,000 (36%) were called active. Roughly 18% stayed inconclusive and do not appear here. Cut-off read from the data, not from the text of the source: active = normalized growth mostly below about 0.91 (no sharp cut-off); inconclusive = no clear call, values can overlap the other calls; inactive = mostly above about 0.92. The list shows a part of the results.

Test: chemical genetic growth profiling, strain panel (AID 1159580);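 note: tested at 20 µM; growth read once vehicle control cultures reached saturation at 30 °C; 1 = growth at the plate median or of vehicle wells; lower values mean less growth of the strain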
Details: growth OD

Measured: normalized growth

CON
inactive: S. cerevisiae deletion strains, locus YJR075W, strain HOC1, hits give low values 1.02 | S. cerevisiae deletion strains, locus YKL009W, strain mrt4, hits give low values 0.978 | S. cerevisiae deletion strains, locus YKL068W, hits give low values 0.992 | S. cerevisiae deletion strains, locus YKL085W, strain MDH1 (second series), hits give low values 1.04 | S. cerevisiae deletion strains, locus YKL085W, strain MDH1, hits give low values 1.04 | S. cerevisiae deletion strains, locus YKL160W, strain elf1, hits give low values 1.06 | S. cerevisiae deletion strains, locus YKL190W, strain CNB1, hits give low values 1 | S. cerevisiae deletion strains, locus YKR001C, strain vps1, hits give low values 0.989 | S. cerevisiae deletion strains, locus YKR026C, strain gcn3, hits give low values 0.993 | S. cerevisiae deletion strains, locus YKR091W, strain srl3, hits give low values 0.998 | S. cerevisiae deletion strains, locus YLL001W, strain dnm1, hits give low values 1 | S. cerevisiae deletion strains, locus YLL026W, hits give low values 1.01 | S. cerevisiae deletion strains, locus YLL041C, strain sdh2, hits give low values 0.988 | S. cerevisiae deletion strains, locus YLR027C, strain aat2, hits give low values 1.01 | S. cerevisiae deletion strains, locus YLR039C, strain RIC1, hits give low values 1.01 | S. cerevisiae deletion strains, locus YLR058C, strain SHM2, hits give low values 1.01 | S. cerevisiae deletion strains, locus YLR102C, strain apc9, hits give low values 0.989 | S. cerevisiae deletion strains, locus YLR113W, strain HOG1, hits give low values 0.988 | S. cerevisiae deletion strains, locus YLR221C, strain rsa3, hits give low values 0.984 | S. cerevisiae deletion strains, locus YLR258W, strain gsy2, hits give low values 1.01 | S. cerevisiae deletion strains, locus YLR262C, strain YPT6 (second series), hits give low values 0.999 | S. cerevisiae deletion strains, locus YLR262C, strain YPT6, hits give low values 1.01 | S. cerevisiae deletion strains, locus YLR268W, strain sec22, hits give low values 0.995 | S. cerevisiae deletion strains, locus YLR320W, strain mms22, hits give low values 1.02 | S. cerevisiae deletion strains, locus YLR330W, strain CHS5, hits give low values 1.01 | S. cerevisiae deletion strains, locus YLR342W, strain FKS1 (second series), hits give low values 0.999 | S. cerevisiae deletion strains, locus YLR342W, strain FKS1, hits give low values 1.01 | S. cerevisiae deletion strains, locus YLR357W, strain rsc2, hits give low values 0.97 | S. cerevisiae deletion strains, locus YLR370C, strain arc18, hits give low values 1.04 | S. cerevisiae deletion strains, locus YLR371W, strain rom2, hits give low values 0.99 | S. cerevisiae deletion strains, locus YLR384C, strain iki3, hits give low values 1.01 | S. cerevisiae deletion strains, locus YLR418C, strain cdc73, hits give low values 1.03 | S. cerevisiae deletion strains, locus YML016C, strain PPZ1, hits give low values 1 | S. cerevisiae deletion strains, locus YML032C, strain rad52, hits give low values 1.01 | S. cerevisiae deletion strains, locus YML120C, strain ndi1, hits give low values 1 | S. cerevisiae deletion strains, locus YML124C, strain tub3, hits give low values 0.987 | S. cerevisiae deletion strains, locus YMR058W, strain fet3, hits give low values 0.998 | S. cerevisiae deletion strains, locus YMR078C, strain ctf18, hits give low values 0.99 | S. cerevisiae deletion strains, locus YMR125W, strain sto1, hits give low values 0.987 | S. cerevisiae deletion strains, locus YMR129W, hits give low values 1.02 | S. cerevisiae deletion strains, locus YMR205C, strain PFK2, hits give low values 1 | S. cerevisiae deletion strains, locus YMR223W, strain ubp8, hits give low values 0.993 | S. cerevisiae deletion strains, locus YMR231W, strain pep5, hits give low values 0.996 | S. cerevisiae deletion strains, locus YMR263W, strain SAP30, hits give low values 1 | S. cerevisiae deletion strains, locus YMR307W, strain GAS1, hits give low values 1.09 | S. cerevisiae deletion strains, locus YNL067W, strain RPL9B, hits give low values 1.03 | S. cerevisiae deletion strains, locus YNL071W, strain lat1, hits give low values 0.985 | S. cerevisiae deletion strains, locus YNL153C, strain GIM3, hits give low values 1.04 | S. cerevisiae deletion strains, locus YNL183C, strain NPR1, hits give low values 0.927 | S. cerevisiae deletion strains, locus YNL209W, strain ssb2, hits give low values 1.01 | S. cerevisiae deletion strains, locus YNL233W, strain BNI4, hits give low values 1.04 | S. cerevisiae deletion strains, locus YNL248C, strain rpa49, hits give low values 1.02 | S. cerevisiae deletion strains, locus YNL250W, strain rad50, hits give low values 0.99 | S. cerevisiae deletion strains, locus YNL271C, strain bni1, hits give low values 0.986 | S. cerevisiae deletion strains, locus YNL298W, strain CLA4, hits give low values 0.981 | S. cerevisiae deletion strains, locus YNL307C, strain MCK1, hits give low values 0.993 | S. cerevisiae deletion strains, locus YNL322C, strain KRE1 (second series), hits give low values 1.01 | S. cerevisiae deletion strains, locus YNR049C, strain mso1, hits give low values 1 | S. cerevisiae deletion strains, locus YNR052C, strain pop2, hits give low values 0.978 | S. cerevisiae deletion strains, locus YOL006C, strain TOP1, hits give low values 1.08 | S. cerevisiae deletion strains, locus YOL012C, strain htz1 1.2 | S. cerevisiae deletion strains, locus YOL147C, strain pex11, hits give low values 0.998 | S. cerevisiae deletion strains, locus YOR001W, strain rrp6, hits give low values 0.968 | S. cerevisiae deletion strains, locus YOR061W, strain CKA2, hits give low values 1 | S. cerevisiae deletion strains, locus YOR069W, strain VPS5, hits give low values 0.993 | S. cerevisiae deletion strains, locus YOR070C, strain gyp1, hits give low values 1.02 | S. cerevisiae deletion strains, locus YOR080W, strain dia2, hits give low values 0.996 | S. cerevisiae deletion strains, locus YOR083W, strain WHI5, hits give low values 1.03 | S. cerevisiae deletion strains, locus YOR106W, strain vam3, hits give low values 1.02 | S. cerevisiae deletion strains, locus YOR136W, strain idh2, hits give low values 0.98 | S. cerevisiae deletion strains, locus YOR144C, strain elg1, hits give low values 0.995 | S. cerevisiae deletion strains, locus YOR184W, strain ser1, hits give low values 0.958 | S. cerevisiae deletion strains, locus YOR231W, strain MKK1, hits give low values 1.04 | S. cerevisiae deletion strains, locus YOR265W, strain rbl2, hits give low values 1.01 | S. cerevisiae deletion strains, locus YOR270C, strain vph1, hits give low values 1.04 | S. cerevisiae deletion strains, locus YOR290C, strain snf2, hits give low values 1.07 | S. cerevisiae deletion strains, locus YOR316C, strain cot1, hits give low values 0.983 | S. cerevisiae deletion strains, locus YPL051W, strain arl3, hits give low values 1.04 | S. cerevisiae deletion strains, locus YPL055C, strain LGE1, hits give low values 1.09 | S. cerevisiae deletion strains, locus YPL078C, strain atp4, hits give low values 1.04 | S. cerevisiae deletion strains, locus YPL106C, strain sse1, hits give low values 1.01 | S. cerevisiae deletion strains, locus YPL240C, strain hsp82, hits give low values 1 | S. cerevisiae deletion strains, locus YPL256C, strain CLN2, hits give low values 0.993 | S. cerevisiae deletion strains, locus YPR119W, strain clb2, hits give low values 0.99 | S. cerevisiae deletion strains, locus YPR141C, strain kar3, hits give low values 0.989 | S. cerevisiae deletion strains, locus YPR163C, strain tif3, hits give low values 0.991 | S. cerevisiae deletion strains, locus YPR167C, strain met16, hits give low values 0.984 | S. cerevisiae deletion strains, strain wtn01, hits give low values 0.978 | S. cerevisiae strains, strain wild type, hits give low values 0.997
